Compound activity as filed in PubChem.
ClpP mod: qHTS Assay for Activators of ClpP; ATP-dependent Clp protease proteolytic subunit (Bacillus subtilis (strain 168)), P80244; purified B. subtilis ClpP, FRET peptide cleavage, 20 min; Potency, µM (doses to about 57.5 µM), without a hit: at the highest dose activity change, negative = active; 340,000 compounds, 1.9% hits; AID 651965, 2013; active means well fitted falling curve with a large enough effect; inconclusive means small, poorly fitted or top-dose-only effect; inactive means no such curve, though single readings can be large or run the other way; further: the source files actives as falling curves though it sought activators and does not explain the sign; nearly all actives have a fitted effect of over 65% in size
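Purified B. subtilis ClpP, 10 microg/mL final in Tris/HCl pH8 with KCl, BSA, glycerol and Tween-20, cleaved an Abz/nitrotyrosine-quenched decapeptide. Fluorescence (ex 320, em 430) was read at 0 and 20 min at room temperature. Delta was normalized to 5.8 microM ADEP and DMSO/no-enzyme controls.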
TDP1 block: qHTS Assay for Inhibitors of Tyrosyl-DNA Phosphodiesterase (TDP1). recombinant TDP1, AlphaScreen DNA substrate cleavage. Potency, µM (titrated, usually from 130 µM), without a hit: at the highest dose activity change, negative = inhibition, actives largely listed as inhibitors. 350,000 compounds, 0.28% hits; further: on the % scale 0 is the no-effect control and ±100 the full control effect; nearly all actives have a fitted effect of over 40% in size
Target sequence (Q9NUW8 whole entry, looked up): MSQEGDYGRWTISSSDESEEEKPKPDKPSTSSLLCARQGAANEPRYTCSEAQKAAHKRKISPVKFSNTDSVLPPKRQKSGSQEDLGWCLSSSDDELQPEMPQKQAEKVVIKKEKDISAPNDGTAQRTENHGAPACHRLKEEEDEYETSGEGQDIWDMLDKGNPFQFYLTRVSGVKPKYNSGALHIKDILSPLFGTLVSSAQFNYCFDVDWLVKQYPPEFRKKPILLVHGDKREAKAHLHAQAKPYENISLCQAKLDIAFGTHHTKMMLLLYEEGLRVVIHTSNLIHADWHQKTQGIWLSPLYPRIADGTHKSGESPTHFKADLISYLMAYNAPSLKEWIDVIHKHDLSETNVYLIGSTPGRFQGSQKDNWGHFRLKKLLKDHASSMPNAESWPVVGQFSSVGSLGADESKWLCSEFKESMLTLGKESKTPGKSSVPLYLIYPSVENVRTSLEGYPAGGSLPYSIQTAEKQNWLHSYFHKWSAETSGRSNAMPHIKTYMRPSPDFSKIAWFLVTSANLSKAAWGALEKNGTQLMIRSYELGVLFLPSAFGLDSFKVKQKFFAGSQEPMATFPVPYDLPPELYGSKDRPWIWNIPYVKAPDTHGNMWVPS
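Here, a 5' biotin and 3' phosphotyrosine-FITC DNA oligonucleotide reports Tdp1 activity: intact substrate bridges AlphaScreen beads, while cleavage leaves a 3' phosphate and drops signal. All incubations at room temperature.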
DT40 TDP1 no CPT: qHTS for Inhibitors of human tyrosyl-DNA phosphodiesterase 1 (TDP1): qHTS in cells in absence of CPT | DT40 Tdp1-/- hTDP1 cells, no CPT, ATP luminescence, 48 h | Potency, µM (titrated, usually from 46.2 µM), without a hit: top-dose activity change, negative = growth inhibition, usual class: inhibitors | 420,000 compounds, 15% hits | AID 686978, 2013; further: on the % scale 0 is the no-effect control and ±100 the full control effect; nearly all actives have a fitted effect of over 55% in size
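Luminescent ATP content (CellTiter-Glo) served as the growth readout. Knockout chicken DT40 cells expressing human TDP1 were exposed to compounds without camptothecin for a minimum 48 hr at 37 °C.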
DT40 TDP1 CPT: qHTS for Inhibitors of human tyrosyl-DNA phosphodiesterase 1 (TDP1): qHTS in cells in presence of CPT; chicken DT40 Tdp1-/-;hTDP1 cells + 20 nM CPT, ATP luminescence, 48 h; 420,000 compounds, 12% hits; Potency, µM (top dose mostly 46.2 µM), for inactives: at the highest dose activity change, negative = growth inhibition, hits mostly inhibitors; further: on the % scale 0 is the no-effect control and ±100 the full control effect; nearly all actives have a fitted effect of over 55% in size
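Chicken DT40 Tdp1-/- cells complemented with human TDP1, 400 cells/well, exposed to compounds plus 20 nM camptothecin for at least 48 h at 37 C; viability read as ATP content by CellTiter-Glo luminescence.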
* hit, by the source's call; u = inconclusive; x = no result shown; [ ] = dose if it differs, or a comment. Hits are enriched below; roughly 17% of the tested compounds scored in any of these assays. Unless noted, the call rests on the fitted dose curve; in most records, active means well fitted curve in the direction sought with a large enough effect; inconclusive means small, poorly fitted or top-dose-only effect, or another doubt; inactive means no such curve, though single readings can be large; an effect the other way counts as inactive or inconclusive. Potency means the concentration at half of the fitted maximal effect.

SMILES	ClpP mod	TDP1 block	DT40 TDP1 no CPT	DT40 TDP1 CPT
CCN(CC)S(=O)(=O)c1ccc(N2CCOCC2)c(NC(=O)c2ccccc2)c1	1%	5%	u	u
CC(C(=O)Nc1nccs1)c1ccc([N+](=O)[O-])cc1 (centres undefined)	-1%	-1%	-23%	-13%
COc1ccc(-c2cccc(NS(=O)(=O)c3ccc(NC(C)=O)cc3)c2)nn1	-3%	7%	15µM*	18µM*
COC(=O)c1ccccc1NC(=O)CN(c1ccc(Cl)cc1)S(=O)(=O)c1ccc(OC)cc1	-17%	x	9.2µM*	21µM*
COc1ccccc1CNN	x	5%	5.8µM*	2.6µM*
Cc1onc(NC(=O)NC(=O)c2ccccc2F)c1Br	1%	0%	4%	-17%
CC(=O)c1ccc(NC(=O)c2cc(C)nn2-c2ccccc2)cc1	1%	3%	u	u
CCOC(=O)c1ccc(S(=O)(=O)N2CCN(C)CC2)cc1	0%	-2%	-2%	3%
COc1ccc(-c2ccc3[nH]c4c(c3c2)CCN2C(=O)[C@@H]([C@H](C)O)[C@@H](N(C)C(=O)Nc3ccccc3)C[C@@H]42)cc1	u	x	6.5µM*	13µM*
COc1ccc2c(c1)O[C@@H](c1ccc3c(c1)OCO3)[C@H](OC(=O)Nc1ccc(OC(F)F)cc1)C2=O	x	4%	x	x
N#CC1=C(N)Oc2c(oc(CO)cc2=O)C1c1ccsc1 (centres undefined)	-2%	0%	6%	1%
O=C(CSc1nnc(NC(=O)c2ccco2)s1)Nc1ccccc1Br	x	-4%	-6%	9%
CCOC(=O)CCc1c(C(=O)OCC)[nH]c(CC)c1C(=O)OCc1ccccc1	0%	1%	u	u
COc1ccc(S(=O)(=O)N2CCN(C(=O)c3cc(C)nc4ccccc34)CC2)cc1OC	-2%	-3%	10%	-7%
O=C(COc1ccc(F)cc1Cl)Nc1nc(-c2ccccn2)cs1	x	-8%	x	x
Cc1ccc(S(=O)(=O)c2nc(-c3cccc(C)c3)oc2N2CCCCC2)cc1	-8%	-8%[12.3 µM]	23µM*	u
Cc1cccc(-n2ncc(C(=O)NCc3ccco3)c2C2CCN(C(=O)OC(C)(C)C)CC2)c1	-2%	5%	u	16µM*
CCC(c1nnnn1CCc1ccccc1)N(Cc1ccco1)Cc1cc2cc(C)cc(C)c2[nH]c1=O (centres undefined)	-22%	5%	23µM*	18µM*
COc1ccccc1NC(=O)c1c(N=Cc2c(O)ccc3ccccc23)cnn1C	x	6%	6.5µM*	8.2µM*
CC(=O)c1cccc(Nc2nc3ccccc3n3cnnc23)c1	-3%	x	u	u
COc1ccccc1NC(=O)c1coc(=O)c(Br)c1	x	0%	2.1µM*	0.73µM*
CCN(CCCNC(=O)CN1N=C(c2ccccc2)CCC1=O)c1cccc(C)c1	1%	8%	-19%	-13%
CCC1=Nc2cc(C(=O)N3CCCCC3)ccc2Sc2ccc(C)cc21	-1%	5%	u	-24%
CCc1cc(=O)oc2c3c(cc(OCC(=O)NCc4ccncc4)c12)OC(C)(C)CC3	5%	x	21µM*	16µM*
CCN1CCN(C(=O)c2c(C)nn(-c3ccc(F)cc3)c2-n2cccc2)CC1	-2%	0%	x	x
SMILES	ClpP mod	TDP1 block	DT40 TDP1 no CPT	DT40 TDP1 CPT
CCOC(=O)Cc1csc(NC(=O)C(NC(=O)C2CCC(C)CC2)C(C)C)n1 (centres undefined)	2%	x	8.2µM*	u
COc1cccc(/C=N/NC(=O)C(=O)N/N=C/c2cccc(OC)c2O)c1O	x	5%	1.6µM*	1µM*
CC(=O)Nc1ccc(-c2ccnc3c2CC(C)(C(=O)NCCC(F)(F)F)O3)cc1 (centres undefined)	5%	x	u	u
NC(=O)c1cccc(-c2cnc(N)c(C(=O)c3cccnc3)n2)c1	-7%	x	9.2µM*	2.3µM*
C=CCNc1nc(NCc2ccccc2)c(C#N)c2c1CN(C)CC2	48%	6%	u	18µM*
Cc1ccc(C)n1-c1nnc(N2CCC(C(=O)NCCCN3CCN(C)CC3)CC2)s1	2%	x	u	26µM*
Cc1c(CNCCCc2ccccc2)c(C(=O)O)c(C)n1Cc1cccc(Cl)c1	2%	5%	21µM*	u
OCC[C@@H]1C[C@H](O)[C@@H](O)[C@@]2(CCc3ccccc3O2)O1	-2%	x	9%	6%
N[C@H](CSSC[C@@H](N)C(=O)O)C(=O)O	x	8%	x	x
O=C(c1cc(COc2ccc(F)c(F)c2)on1)N1CCN(C/C=C/c2ccccc2)CC1	0%	x	26µM*	u
O=C(NCc1nc2ccccc2[nH]1)C1=C[C@@H](c2ccc(C(F)(F)F)cc2)C[C@@H](OCc2ccc(CO)cc2)O1	-2%	x	18µM*	u
COc1cccc(/C=N/NC(=O)CC2C(=O)NN=C2C)c1O (centres undefined)	-11%	5%	-3%	u
CCCCNC(=O)C1CCC(Cn2c(=O)c3sccc3n(CC(=O)N3CCCC3)c2=O)CC1 (centres undefined)	2%	7%	-17%	-4%
Cc1ccccc1-n1c(C)nnc1SC(C)C(=O)NCc1ccco1 (centres undefined)	1%	x	-3%	-21%
COc1ccccc1NC(=O)Nc1nc(CC(=O)NCc2ccc(F)cc2)cs1	-2%	x	16µM*	9.2µM*
CC(Cc1ccccc1)=NNc1ccc([N+](=O)[O-])cc1[N+](=O)[O-]	x	x	7.3µM*	16µM*
CCCCC(=O)Nc1ccc2nc(SCC(=O)N3CCOCC3)sc2c1	0%	4%	u	u
COc1cc(C(=O)Nc2c(C(=O)Nc3ccccc3F)oc3ccccc23)cc(OC)c1OC	37%	-1%	4.1µM*	5.2µM*
CC(O)CNc1nc2c(c(=O)n(C)c(=O)n2C)n1Cc1cccc(C(F)(F)F)c1 (centres undefined)	-4%	1%	26µM*	u
Nc1c(C(=O)Nc2ccccc2F)sc2nc3c(cc12)CCCCCC3	4%	x	3.7µM*	2.6µM*
CN1CCS/C1=C\C=C1/SC(=S)N(CC(=O)O)C1=O	x	-2%	u	9%
CCN1CCN(c2c(/C=C3\SC(=S)N(Cc4ccco4)C3=O)c(C)c(C#N)c(=O)n2C)CC1	x	-5%	15µM*	u
